MbtI inh = blocks the Mycobacterium tuberculosis siderophore enzyme MbtI; P9WFX0; purified MbtI enzyme, fluorescence intensity read-out; inhibition, % (concentration not given with the values); hit rate 0.89% among 100,000; in the data active = inhibition mostly above about 56%, no sharp cut-off; inactive = mostly below about 77%
PV pol inh = poliovirus RNA polymerase inhibition. poliovirus polymerase elongation, fluorescence polarization; active compounds read low. % elongation, % (compound at 16.7 µg/mL). hit rate 0.66% among 150,000. AID 588519; in the data active = % elongation below about 90%
MenB inh = blocks the Mycobacterium tuberculosis MenB enzyme; P9WNP5; hit rate 0.43% among 100,000; MenB enzyme assay, absorbance read-out; AID 540299; inhibition, % (concentration not given with the values); in the data active = inhibition above about 21%, passing the limit was not always enough
Target sequence (P9WNP5 whole entry, looked up): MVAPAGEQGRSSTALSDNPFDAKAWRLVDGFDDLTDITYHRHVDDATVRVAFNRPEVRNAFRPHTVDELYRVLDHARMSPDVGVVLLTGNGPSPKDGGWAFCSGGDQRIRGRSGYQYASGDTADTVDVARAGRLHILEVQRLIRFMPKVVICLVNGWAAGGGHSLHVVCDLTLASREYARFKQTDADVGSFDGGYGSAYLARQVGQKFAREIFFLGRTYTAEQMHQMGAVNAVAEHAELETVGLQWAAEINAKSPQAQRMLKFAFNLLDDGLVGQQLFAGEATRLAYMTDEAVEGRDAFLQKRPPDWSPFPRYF
AID504770 = growth inhibitors of E. coli YBA685 in a screen for V. cholerae RctB (chromosome II replication) inhibitors. E. coli YBA685 rctB-dependent plasmid, OD600 growth, 3 h; active compounds read low. hit rate 0.27% among 130,000. z-score (concentration not given with the values); in the data active = z-score below about -2, passing the limit was not always enough
Large screens that a line does not name were inactive; ! = not active in a repeat. A selection: hits, their analogues and other compounds. The true share with any hit is near 1.4%.

O=S1(=O)CCC(N/N=C/c2ccccc2O)C1 (centres undefined)	PV pol inh 20
N/C(=N\N=C1CCCCCC1)SCn1nnc2ccccc2c1=O	PV pol inh 90
CC(C)N(C(=O)NC(=O)Nc1ccc(C=C(C#N)C#N)cc1)S(C)(=O)=O	PV pol inh 88
CSc1scc2c1C(=O)/C(=C/N(C)C)CC2	PV pol inh 63
O=S(=O)(/N=C(/NC(=S)OC1CCCCC1)c1ccccc1)c1ccccc1	none
O=C(O)CCn1ccc2cc(S(=O)(=O)N3CCCC3)ccc21	none
CCn1nnc2c(N3CCN(c4ccc(OC)cc4)CC3)ncnc21	none
N#Cc1c(Nc2ccccc2Cl)s[nH]c1=O	none
CCCN1CCOC(CC(=O)Nc2ccc(Br)cc2Br)C1=O (centres undefined)	MbtI inh 87 (no result: PV pol inh, MenB inh)
Cc1ccc(C(=O)CSC#N)o1	AID504770 -3.1 (no result: MbtI inh)
CCCCCCCCCCCCCCCCCCc1ccc(C(=O)/C=C/C(=O)O)cc1	none (no result: AID504770)
O=C(NC1(O)C(=O)c2ccccc2C1=O)c1ccc(C(F)(F)F)cc1	PV pol inh 9.0
S=c1[nH]ccn1Cc1ccccc1	MbtI inh 67.9
CC(=O)Nc1ccc(C(=S)NCCCO)cc1	PV pol inh 77
CC(=O)Oc1ccc(-c2ccccc2)cc1	none
O=c1cc(CSc2nnnn2-c2ccccc2)nc(Nc2ccc(F)cc2)[nH]1	AID504770 -3.3 (no result: PV pol inh, MenB inh)
COC(=O)c1c(-c2cccs2)csc1NC(=O)CN1CCOCC1	none
COc1ccc(-c2cn3c(C)c(C(=O)Nc4ccc5c(c4)OCCO5)sc3n2)cc1	none (no result: MbtI inh, PV pol inh, MenB inh)
Cc1ccc(S(=O)(=O)N2CCN(Cn3nc(Nc4ccccc4F)sc3=S)CC2)cc1	MbtI inh 94.5
Cc1occc1-c1nnc2sc(-c3cccc(F)c3)nn12	MbtI inh 95
CNc1c(C(=O)c2ccc(F)cc2)sc(N)c1C#N	none
COc1ccc(-n2c(SCC(=O)NCCc3ccccc3)nc3c(c2=O)SCC3)cc1	none (no result: MbtI inh, PV pol inh, MenB inh)
CC(=C1C(=O)c2ccccc2C1=O)N1CCc2ccccc2C1	PV pol inh 89.0
COc1ccc(C/C(=N/N=C(N)N)c2ccc(OC)cc2)cc1	none
O=C(O)C1CC1c1ccccc1 (centres undefined)	none
CC1(C)N2CN(CCCCN3CN4N(C3)C4(C)C)CN21 (centres undefined)	none (no result: MbtI inh)
COc1ccc(CC(=O)Nc2ccc(-c3nnc4n3CCCCC4)cc2)cc1	none
COc1ccc(-c2cc(C(=O)Oc3ccc(Cl)cc3)c3ccccc3n2)cc1	none (no result: MbtI inh, MenB inh, AID504770)
O=C(/C=C/C(=O)N1CCOCC1)NC1CCCc2ccccc21 (centres undefined)	none
Cn1nc(C(=O)N2CCCCC2)c2c1-c1ccccc1SC2	MbtI inh 87
COc1ccc(-c2ccc(-c3ccccc3)o2)cc1	none (no result: MbtI inh)
CCN(CC)CCC(=O)c1ccc(F)cc1	none (no result: MbtI inh)
Cn1cccc1C(=O)NC(=O)CSc1nc2ncc(Cl)cc2[nH]1	none
COc1ccccc1CNC(=O)c1ccccc1SC	MbtI inh 59
O=C(O)CC(C(=O)Nc1ccccc1I)C1CCCO1 (centres undefined)	none (no result: PV pol inh, MenB inh)
Cc1sc2c(c1C)C1=NS(=O)(=O)CCN1C=N2	PV pol inh 76.0
Cc1cc(C)c(C#N)c(SCC(=O)Nc2ccccc2C#N)n1	none (no result: MbtI inh, MenB inh, AID504770)
CCC(N)C(=O)c1ccc(Cl)cc1 (centres undefined)	MenB inh 32.3
CC1CCCN(c2ccc(N)cc2)C1 (centres undefined)	none
S=c1nc(-c2cccs2)[nH][nH]1	PV pol inh 69.0
Cc1ccc(OCCOn2nnc3ccc(S(=O)(=O)N(C)C)cc32)cc1	none
COc1cc(C(=O)n2nc(C)c(Sc3ccc(Cl)cc3)c2C)cc(OC)c1OC	none (no result: MbtI inh, MenB inh, AID504770)
COc1ccc(OC)c(C(=O)CSC#N)c1	none
OCCP(c1ccccc1)c1ccccc1	MenB inh 61
CN(C)S(=O)(=O)c1ccc(S(=O)(=O)N2CCC(c3nc4ccccc4s3)CC2)cc1	MenB inh 29
COc1ccc(CCN(C)c2nc(N)c3c(N)nc(SCC(=O)O)cc3c2C#N)cc1OC	PV pol inh 72
Fc1ccccc1CSc1nnc2c(n1)[nH]c1ccccc12	none
Cc1ccc(NC(=O)CSc2nc(C)cc(C)c2C#N)cc1	MenB inh 40
C[N+]1(C)C2CCC1CC(OC(=O)C(CO)c1ccccc1)C2 (centres undefined)	MbtI inh 65.0!
CN(c1ccc(-c2csc(-c3cccs3)n2)cc1)S(C)(=O)=O	PV pol inh 88.0
Cc1nc2c3cccnc3nn2c(C)c1CCC(=O)NCc1ccccc1	none (no result: MbtI inh, MenB inh, AID504770)
Cc1ccc(S(=O)(=O)N2CCN(Cn3nc(C)sc3=S)CC2)c(C)c1	MbtI inh 68.2
CSc1ccc(C2CC(=O)N3CN(C)CSC3=C2C#N)cc1 (centres undefined)	MbtI inh 92.3
